Assay results taken from the supplement of paper PMC10498489.
Hit rate of the full screen: of about 2,300 compounds, about 330 (14%) showed activity.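 Rule for the calls: active = median modified Z-score above 1.96; inactive = 1.96 or below.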 Not all results are given here.

The molecules below were run on HepG2 Srxn1-GFP reporter cells (+30 nM CDDO-Me) (assay: Srxn1-GFP intensity median modified Z-score relative to plate median; higher = stronger NRF2 / oxidative stress reporter activation, active = hit call of the paper). Settings: 10 µM; exposure time: 24h.
How it was run: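 In 96-well plates holding 20,000 HepG2 Srxn1-GFP BAC reporter cells per well, compound at 10 μM and an NRF2 activator at 30 nM were added together for 24 h, with DMSO at ≤0.1%, across three replicate plates. After fixation in formaldehyde and Hoechst staining, confocal images were analysed cell by cell for cytoplasmic GFP, and images containing under 100 cells were excluded. Values are replicate medians of the per-plate modified Z-score of GFP intensity, scaled by 1.4826 × median absolute deviation.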

SMILES | Srxn1-GFP intensity median modified Z-score
O=c1[nH]cnc2[nH]ncc12 [euspeclibcmpd15] | 0.378 (inactive)
CC(=O)Oc1cccc(O)c1 [euspeclibcmpd584] | 0.144 (inactive)
COc1ccc(-c2cc(C(F)F)nn2-c2ccc(S(N)(=O)=O)cc2)cc1F [euspeclibcmpd724] | 0.694 (inactive)
CC1=c2c(C)c(O)c(C(=O)O)c(O)c2=CO[C@@H]1C [euspeclibcmpd1555] | 1.14 (inactive)
CC(=O)Oc1cccc2c1C(=O)c1c(OC(C)=O)cc(C(=O)O)cc1C2=O [euspeclibcmpd1072] | 4.68 (active)
CC(C)CCCC(C)C1CCC2C3CC[C@H]4CCCC[C@]4(C)C3CC[C@]12C (stereo partly specified) [euspeclibcmpd1324] | 1.13 (inactive)
CCCCC(O)c1ccccc1 (stereo not drawn) [euspeclibcmpd2082] | -0.178 (inactive)
O=c1c(-c2ccc(O)cc2)coc2cc(O)ccc12 [euspeclibcmpd2265] | 0.00154 (inactive)
O=c1cc(-c2cc(O)c(O)c(O)c2)oc2cc(O)cc(O)c12 [euspeclibcmpd1548] | -0.459 (inactive)
CN(C/C=C/C#CC(C)(C)C)Cc1cccc2ccccc12 [euspeclibcmpd767] | 3.24 (active)
NC(=O)C1CCCN1C(=O)C(Cc1c[nH]cn1)NC(O)c1ccc(O)[nH]1 (stereo not drawn) [euspeclibcmpd919] | 0.145 (inactive)
CN1CCC(=C2c3ccccc3CCc3sccc32)CC1 [euspeclibcmpd488] | 0.0303 (inactive)
Nc1ccc(S(=O)(=O)N=c2cnc3ccccc3[nH]2)cc1 [euspeclibcmpd2157] | 0.000648 (inactive)
CC(C)/N=c1\cc2n(-c3ccc(Cl)cc3)c3ccccc3[nH]c-2cc1=Nc1ccc(Cl)cc1 [euspeclibcmpd891] | 7.89 (active)
C#C[C@]1(O)CCC2C3CCc4cc(OC5CCCC5)ccc4C3CC[C@@]21C (stereo partly specified) [euspeclibcmpd466] | 0.485 (inactive)
O=c1c(-c2cc(O)c(O)c(O)c2)coc2cc(O)c(O)c(O)c12 [euspeclibcmpd1958] | -0.398 (inactive)
C[C@@H]1CCC2[C@](C)(CO)[C@@H](O)CC[C@]2(C)[C@@]12CC[C@@](CO)(CCO)O2 (stereo partly specified) [euspeclibcmpd1570] | -0.216 (inactive)
O=C(OC[C@H]1O[C@H](OC(=O)c2cc(O)c(O)c(OC(=O)c3cc(O)c(O)c(O)c3)c2)[C@H](OC(=O)c2cc(O)c(O)c(OC(=O)c3cc(O)c(O)c(O)c3)c2)[C@@H](OC(=O)c2cc(O)c(O)c(OC(=O)c3cc(O)c(O)c(O)c3)c2)[C@@H]1OC(=O)c1cc(O)c(O)c(OC(=O)c2cc(O)c(O)c(O)c2)c1)c1cc(O)c(O)c(OC(=O)c2cc(O)c(O)c(O)c2)c1 [euspeclibcmpd649] | 8.09 (active)
CCC1CS/C(=N\c2ccc(Cl)c(Cl)c2)N1C(=O)CC1CC2CCC1C2 (stereo unspecified) | 1.31 (inactive)
COc1c(O)cc(O)cc1O [euspeclibcmpd1393] | -0.431 (inactive)
O=C(O)c1cc(O)c2c(O)c3c(OC4OC(CO)C(O)C(O)C4O)cccc3c(-c3c4cc(C(=O)O)cc(O)c4c(O)c4c(OC5OC(CO)C(O)C(O)C5O)cccc34)c2c1 (stereo unspecified) [euspeclibcmpd1934] | -0.281 (inactive)
CCCCC(=O)O[C@]1(C(=O)CO)[C@@H](C)CC2C3CC=C4CC(=O)C=C[C@]4(C)[C@@]3(F)C(O)C[C@@]21C (stereo partly specified) [euspeclibcmpd36] | -0.635 (inactive)

SMILES | Srxn1-GFP intensity median modified Z-score
N=c1ncn([C@@H]2O[C@H](CO)[C@@H](O)[C@H]2O)c(=O)[nH]1 [euspeclibcmpd436] | 15.1 (active)
CN(C)CCN(Cc1ccc(Cl)cc1)c1ccccn1 [euspeclibcmpd1219] | -0.833 (inactive)
CC(C=CC1(O)C(C)=CC(=O)CC1(C)C)=CC(=O)O (stereo unspecified) [euspeclibcmpd1542] | 0.012 (inactive)
O=C(NCC(O)=NO)c1ccc(Cl)cc1 [euspeclibcmpd774] | 0.804 (inactive)
CC1(C)CCC[C@]2(C)[C@H]3CC(=O)O[C@]3(C)CC[C@@H]12 [euspeclibcmpd1513] | 11.6 (active)
CC(=O)c1ccc(S(=O)(=O)CC(=O)NC2CCCC2)cc1 | 1.37 (inactive)
C=C(C)[C@H]1C=CC(C(=O)O)CC1 (stereo partly specified) [euspeclibcmpd1451] | -0.188 (inactive)
CCCOc1cc(N)ccc1C(=O)OCCN(CC)CC [euspeclibcmpd379] | 0.431 (inactive)
Nc1ccc(S(=O)(=O)Nc2ccc([N+](=O)[O-])cc2)cc1 | 1.07 (inactive)
O=c1c(O)c(-c2ccccc2)oc2ccccc12 [euspeclibcmpd1679] | 1.3 (inactive)
OC[C@@H](O)[C@H](O)[C@@H](O)[C@H](O)CO [euspeclibcmpd2232] | 0.317 (inactive)
COc1ccc(O)c(C(=O)/C=C/c2ccc(F)cc2)c1 | 1.36 (inactive)
C=C1C[C@]23C[C@@]1(O)CC[C@H]2[C@@]12C=C[C@H](O)[C@@](C)(C(=O)O1)[C@H]2C3C(=O)O (stereo partly specified) [euspeclibcmpd1408] | 0.616 (inactive)
CC(=O)OC1CCC2(C)C(=CCC3C2CCC2(C)C(C(=O)O)CCC32)C1 (stereo unspecified) | 0.226 (inactive)
CCOC(=O)c1ccc(O)cc1 [euspeclibcmpd974] | -0.257 (inactive)
Cc1ccc2c(Cl)cc(Cl)c(O)c2n1 [euspeclibcmpd1014] | -0.191 (inactive)
O=c1c(-c2ccc(Br)cc2)coc2cc(O)ccc12 | 0.373 (inactive)
CCCCCCOc1ccccc1C(N)=O [euspeclibcmpd1139] | 0.59 (inactive)
CC(C)=CCC/C(C)=C/CC/C(C)=C/CO [euspeclibcmpd2192] | 1.35 (inactive)
CNC(Cc1ccccc1)C(=O)O (stereo unspecified) | 1.21 (inactive)
CCNC(=O)CCC(N)C(=O)O (stereo unspecified) [euspeclibcmpd2170] | -0.00834 (inactive)
C1CNCCN1 [euspeclibcmpd2044] | 5.44 (active)

SMILES | Srxn1-GFP intensity median modified Z-score
N=c1[nH]c(=O)[nH]cc1F [euspeclibcmpd698] | 1.2 (inactive)
N#CC(c1ccc(Cl)cc1)c1c(Cl)cc(-n2ncc(=O)[nH]c2=O)cc1Cl (stereo unspecified) [euspeclibcmpd478] | 15 (active)
CN(C)CCOc1ccc(/C(=C(/CCCl)c2ccccc2)c2ccccc2)cc1 [euspeclibcmpd946] | 93.7 (active)
CC(=O)O[C@@H]1CC2C(C)(C)C(=O)C=C[C@]2(C)C2CC[C@@]3(C)[C@H](c4ccoc4)OC(=O)C4O[C@]43[C@@]21C (stereo partly specified) [euspeclibcmpd1359] | 23.9 (active)
CC(CCC(=O)O)[C@H]1CCC2C3CC[C@@H]4CCCC[C@]4(C)C3CC[C@@]21C (stereo partly specified) [euspeclibcmpd1329] | 1.64 (inactive)
NC(=O)NCCCC(N)C(=O)O (stereo unspecified) [euspeclibcmpd1533] | -0.136 (inactive)
NC[C@@H]1O[C@H](O[C@@H]2[C@@H](CO)OC(O[C@@H]3[C@@H](O)[C@H](N)C[C@H](N)[C@H]3O[C@H]3O[C@H](CO)[C@@H](O)[C@H](O)[C@H]3N)[C@@H]2O)[C@H](N)[C@@H](O)[C@@H]1O (stereo partly specified) [euspeclibcmpd563] | -0.129 (inactive)
CN1CCC(=C2c3ccccc3Sc3ccccc32)CC1 [euspeclibcmpd1250] | 0.25 (inactive)
CC(=O)NC(CC(=O)NC(CCC(=O)O)C(=O)O)C(=O)O (stereo not drawn) [euspeclibcmpd1295] | -0.164 (inactive)
CC(=O)[C@@]1(O)CCC2C3CC=C4CC(=O)CC[C@]4(C)C3CC[C@@]21C (stereo partly drawn) [euspeclibcmpd1279] | -0.195 (inactive)
CC(C(=O)O)c1ccc2c(c1)[nH]c1ccc(Cl)cc12 (stereo unspecified) [euspeclibcmpd425] | 0.027 (inactive)
CC(=O)OCC(=O)[C@@]1(O)CCC2C3CC=C4CC(=O)C=C[C@]4(C)[C@@]3(F)[C@@H](O)C[C@@]21C (stereo partly drawn) [euspeclibcmpd2402] | -0.201 (inactive)
CC=C(C1=CC(=O)C(OC)=CC1=O)c1ccc(OC)cc1 [euspeclibcmpd1441] | 5.77 (active)
CC(=O)O[C@]1(C(C)=O)CCC2C3=CC(C)=C4CC(=O)CCC4(C)C3CCC21C (stereo partly specified) [euspeclibcmpd180] | 0.562 (inactive)
CC(NC(CCc1ccccc1)C(=O)O)C(=O)N1CCCC1C(=O)O (stereo unspecified) [euspeclibcmpd609] | 0.185 (inactive)
O=C1CC2(CCCC2)CC(=O)N1CCCCN1CCN(c2ncccn2)CC1 [euspeclibcmpd948] | 0.569 (inactive)
Cc1[nH]c(=O)[nH]c1O [euspeclibcmpd1742] | -0.283 (inactive)
C=C(C)c1cc(O)c(C)cc1O [euspeclibcmpd1354] | 6.7 (active)
CCCOc1ccccc1-c1nc(=O)c2[nH]nnc2[nH]1 [euspeclibcmpd2036] | -0.165 (inactive)
COc1c(C/C=C(\C)CCC(=O)OCCN2CCOCC2)c(O)c2c(O)occ2c1C [euspeclibcmpd688] | 5.22 (active)
C/C=C/CC(C)C(O)C1C(=O)NC(CC)C(=O)N(C)CC(=O)N(C)C(CC(C)C)C(=O)NC(C(C)C)C(=O)N(C)C(CC(C)C)C(=O)NC(C)C(=O)NC(C)C(=O)N(C)C(CC(C)C)C(=O)N(C)C(CC(C)C)C(=O)N(C)C(C(C)C)C(=O)N1C (stereo unspecified) [euspeclibcmpd445] | 8.19 (active)
C[C@]12CCC3c4ccc(O)cc4CCC3C1CC[C@@H]2OC(=O)CCC1CCCC1 (stereo partly specified) [euspeclibcmpd116] | -0.256 (inactive)
